Among all 340,000 compounds or so, about 6,400 (1.9%) were called active. Another 4% or so got no clear call; they are omitted. The call rests on the fitted dose curve; in most records, active means well fitted falling curve with a large enough effect; inconclusive means small, poorly fitted or top-dose-only effect; inactive means no such curve, though single readings can be large or run the other way. The sample as a whole holds a higher share of actives than the screen did.
The molecules below were run against ATP-dependent Clp protease proteolytic subunit (Bacillus subtilis (strain 168)) (UniProt P80244) (assay: qHTS Assay for Activators of ClpP). Conditions: purified B. subtilis ClpP, FRET peptide cleavage, 20 min; series mostly up to 57.5 µM; activity change, negative = active: at the top concentration.
Outline: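 Purified B. subtilis ClpP, 10 microg/mL final in Tris/HCl pH8 with KCl, BSA, glycerol and Tween-20, cleaved an Abz/nitrotyrosine-quenched decapeptide. Fluorescence (ex 320, em 430) was read at 0 and 20 min at room temperature. Delta was normalized to 5.8 microM ADEP and DMSO/no-enzyme controls.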
`COc1cccc(OC)c1C(=O)Nc1ccc2c(c1)n(C)c(=O)n2C` was tested, and the “activity change, negative = active” value was 2.54% (inactive). In the case of `CCOC(=O)c1c(NC(=O)c2cc(-c3ccc(Cl)cc3)on2)sc2c1CCCC2`, the “activity change, negative = active” value is reported as 0.147% (inactive). In the case of `COc1ccc(N2C(=O)c3cccc4cccc(c34)C2=O)nn1`, the Potency is reported as 15.8 µM (active). With `COc1cc(OC)c(/C=C/c2ccnc3ccccc23)c(OC)c1` the “activity change, negative = active” value was -0.407% (inactive). In the case of `CC1=C(C(=O)Nc2cc(C)ccn2)C(c2cnn(C)c2)C2=C(CC(c3ccccc3)CC2=O)N1` (stereo not given), the Potency is reported as 31.6 µM (active). In the case of `COc1ccc(C=C2CCC3C(CCCC34OCCO4)C2=O)cc1` (stereo not given), the “activity change, negative = active” value is reported as -1.78% (inactive). `O=C(NCCN1CCOCC1)c1cc(Sc2cccc(Cl)c2)nc2ccccc12` was tested, and the “activity change, negative = active” value was -1.49% (inactive). With `COc1ccccc1/C=C/C(=O)NC(=S)N1CCOCC1` the “activity change, negative = active” value was -6.45% (inactive). For `CC1(C(=O)NS(=O)(=O)c2ccccc2Cl)CCN1C(=O)c1cccc(F)c1` (stereo not given), the “activity change, negative = active” value was -2.25% (inactive). `CCOc1ccc(NS(=O)(=O)c2ccc(C(=O)NC3CCN(Cc4ccccc4)CC3)cc2)cc1` was tested, and the Potency was 28.2 µM (active). For `CCCc1nc2sc3c(c2c(=O)n1NC(=O)CCCl)CCCC3`, the “activity change, negative = active” value was 1.41% (inactive). `COc1cccc(C(=O)Nc2ccc3oc(-c4ccc5ccccc5c4)nc3c2)c1` was tested, and the “activity change, negative = active” value was 5.06% (inactive). With `O=C1CC2(CCCCC2)Oc2ccc(OCC(=O)N3CCOCC3)cc21` the Potency was 10 µM (active). With `Cc1nn(-c2ccccc2)c(Cl)c1/C=C/C(=O)c1ccc(O)cc1` the “activity change, negative = active” value was -2.48% (inactive). With `Cn1c(CNC(=O)C(C)(C)C)nc2ccccc21` the “activity change, negative = active” value was 0.269% (inactive). In the case of `Nc1nc2c(Br)ccc(Br)c2cc1C(=O)NCCc1ccccc1`, the “activity change, negative = active” value is reported as 0.0907% (inactive). In the case of `COc1ccc2c(c1OC)C(=O)N(c1ncn[nH]1)C2`, the Potency is reported as 28.2 µM (active). In the case of `COCCNc1nc(-c2ccccc2)nc2c1oc1ccccc12`, the “activity change, negative = active” value is reported as -0.339% (inactive). In the case of `O=C1OC(c2ccc(Cl)cc2)=N/C1=C\c1cccnc1`, the Potency is reported as 3.16 µM (active). In the case of `O=C(Nc1ccc(-c2nc3cc(NC(=O)c4ccccc4Cl)ccc3o2)cc1)c1ccccc1Cl`, the “activity change, negative = active” value is reported as 4.72% (inactive). In the case of `Cn1c(=O)c2[nH]c(NCC3CCCO3)nc2n(-c2ccccc2)c1=O` (stereo not given), the Potency is reported as 28.2 µM (active). With `C[C@@H]1CC2=C(C(=O)OC(C)(C)O2)[C@@H](C2CC2)O1` the “activity change, negative = active” value was 0.688% (inactive). In the case of `CCCNC(=S)N1CCC(NC(=O)C23CC4CC(CC(C4)C2)C3)CC1`, the “activity change, negative = active” value is reported as 1.09% (inactive). For `CCCn1c(=N)c(C(=O)NCc2ccccc2)cc2c(=O)n3cccc(C)c3nc21`, the “activity change, negative = active” value was 4.76% (inactive). In the case of `CCN(CC)c1nn2c(=O)c(C(=O)NCCc3ccccc3)cnc2s1`, the Potency is reported as 28.2 µM (active). `CC1(C(=O)Nc2ccc3c(c2)OCCO3)CSCC(=O)N1CCOc1ccccc1` (stereo not given) was tested, and the “activity change, negative = active” value was 1.8% (inactive). With `Cc1cccnc1C(NC(=O)C1CCN(Cc2ccc(Cl)c(Cl)c2)CC1)c1ccc(Cl)cc1` (stereo not given) the “activity change, negative = active” value was 0.951% (inactive). For `CCC(=O)Nc1cccc(-c2nc3cc(C)ccc3o2)c1`, the “activity change, negative = active” value was 4.51% (inactive). `Cc1cc(=O)[nH]c(SCc2ccc(Cl)cc2)n1` was tested, and the “activity change, negative = active” value was 0.425% (inactive). For `O=C(NCc1ccc2c(c1)OCO2)c1c(O)nc2sccn2c1=O`, the “activity change, negative = active” value was -1.8% (inactive). `CCOc1ccc(NC(=O)CSc2nnc3c(n2)[nH]c2ccc(S(=O)(=O)N4CCOCC4)cc23)cc1` was tested, and the “activity change, negative = active” value was 9.8% (inactive). In the case of `CCc1ccc(-c2cc(C(=O)NCc3ccco3)c3ccccc3n2)s1`, the Potency is reported as 28.2 µM (active). With `Cc1cn([C@H]2C[C@H](O)[C@@H](/C=C/C(=O)NCCCc3ccccc3)O2)c(=O)[nH]c1=O` the “activity change, negative = active” value was -2.25% (inactive). With `Cc1c(CCO)sc[n+]1CC(=O)c1ccc2ccccc2c1` the “activity change, negative = active” value was 3.84% (inactive). In the case of `CCCCN(C=O)c1c(CC)nc2c(OCc3ccccc3C(=O)OC)cccn12`, the “activity change, negative = active” value is reported as -0.714% (inactive). For `COCCCn1c(C(=O)NC2CCCCC2)cc2c(=O)n3cccc(C)c3nc21`, the “activity change, negative = active” value was 3.95% (inactive). In the case of `CCCS(=O)(=O)NC(=O)C1(C)CCCN(C(=O)c2ccnc(Cl)c2)C1` (stereo not given), the “activity change, negative = active” value is reported as 0.891% (inactive). With `COc1ccccc1/C=C/c1nc(C#N)c(NC(C)c2ccccc2)o1` (stereo not given) the “activity change, negative = active” value was 41.3% (inactive). In the case of `O=[N+]([O-])c1ccc(N/N=C2/CCCCC2c2ccccn2)c([N+](=O)[O-])c1` (stereo not given), the “activity change, negative = active” value is reported as -1.38% (inactive). `Cc1ccc(CN(C(=O)c2ccccc2[N+](=O)[O-])c2ccccn2)cc1` was tested, and the “activity change, negative = active” value was 0.425% (inactive). With `CCOC(=O)N1CCC(NC(=O)CCc2cn(C)c3ccccc23)CC1` the “activity change, negative = active” value was -26.7% (inactive). `O=C(OC1CC2CC1[C@H]1CCCCN1C2=O)N1CCOCC1` (stereo not given in full) was tested, and the “activity change, negative = active” value was 1.07% (inactive). For `COc1ccccc1CNC(=O)c1cc(-c2cc(Cl)ccc2C)n[nH]1`, the “activity change, negative = active” value was -0.552% (inactive). `C=C1C=C(C(F)F)n2ncc(C(=O)NCCc3ccccc3OC)c2N1` was tested, and the “activity change, negative = active” value was -9.27% (inactive). In the case of `CCOC(=O)c1c(NC(=O)c2ccc(S(=O)(=O)N(CC)CC)cc2)sc2c1CCCCC2`, the “activity change, negative = active” value is reported as -3.63% (inactive). With `Cc1ccc(N2CC(C(=O)Nc3ccc(N(C)C)cc3)CC2=O)cc1Cl` (stereo not given) the “activity change, negative = active” value was 1.18% (inactive). `Cc1nc2c(C(=O)NCc3ccc4c(c3)OCO4)c[nH]n2c(=O)c1Cc1ccccc1F` was tested, and the Potency was 31.6 µM (active). With `O=C(Nc1ccccc1)N1CCN(C2c3ccccc3-c3ccccc32)CC1` the Potency was 31.6 µM (active). `CCOP(=O)(OCC)C(Cc1ccccc1)N=C(c1ccccc1)c1ccccc1` (stereo not given) was tested, and the “activity change, negative = active” value was 0.52% (inactive). With `COc1ccc(NC(=O)C2Cc3c(-c4cccc(NC(C)=O)c4)ccnc3O2)cc1OC` (stereo not given) the “activity change, negative = active” value was -10.8% (inactive). With `CC(C)N1C(=O)c2ccccc2NC(=O)C1C(=O)NCc1cccs1` (stereo not given) the “activity change, negative = active” value was -9.21% (inactive). With `O=C(CCN1C(=O)c2ccccc2C1=O)NCCN1CCOCC1` the “activity change, negative = active” value was -4.16% (inactive). `Cc1ccccc1-c1csc(C(O)c2cccc(Cl)c2)n1` (stereo not given) was tested, and the “activity change, negative = active” value was -1.81% (inactive). In the case of `COc1ccc(C(C(=O)Nc2c(C)cccc2C)N2CCN(c3ccc(C)cc3)CC2)cc1` (stereo not given), the “activity change, negative = active” value is reported as -22.1% (inactive). `Cn1c(NN)nc2sc3c(c2c1=O)CCC3` was tested, and the Potency was 11.2 µM (active). `Cc1cccc(NC(=O)CSc2nc(-c3ccco3)cc(C(F)(F)F)n2)c1C` was tested, and the “activity change, negative = active” value was -2.67% (inactive). For `CN(C)S(=O)(=O)c1cccc(NC(=O)COC(=O)C2(c3ccccc3F)CCCC2)c1`, the “activity change, negative = active” value was 0.268% (inactive). `COc1ccc(Cl)cc1NC(=O)CNc1ccccc1F` was tested, and the “activity change, negative = active” value was 1.27% (inactive). In the case of `CCC(CC)C(C(=O)NC1CCCC1)N1CCN(c2cc(C)nc3ccccc23)CC1` (stereo not given), the “activity change, negative = active” value is reported as -2.22% (inactive). `COC(=O)Cn1c(=NC(=O)CSCC(=O)Nc2cc(C)on2)sc2ccccc21` was tested, and the “activity change, negative = active” value was -15.6% (inactive). `Cc1ccc(F)c(S(=O)(=O)NC(=O)C2(C)CCN2C(=O)c2ccco2)c1` (stereo not given) was tested, and the “activity change, negative = active” value was 2.02% (inactive). With `Cc1ccc(F)c(S(=O)(=O)NC(=O)C2(C)CCN2C(=O)CCc2cccs2)c1` (stereo not given) the “activity change, negative = active” value was -0.445% (inactive). In the case of `COc1ccc([C@H]2CC(=O)C[C@@H](CCn3cc(CC4CCCC4)nn3)O2)cc1`, the “activity change, negative = active” value is reported as 0.945% (inactive). `CCCC(=O)Nc1ccc2oc(-c3ccc(O)c(Br)c3)nc2c1` was tested, and the “activity change, negative = active” value was 3.89% (inactive). `CCc1nc2c(OCc3ccc(F)c(F)c3)cccn2c1N(C)C(=O)c1ccco1` was tested, and the “activity change, negative = active” value was -1.58% (inactive).

Source: PubChem BioAssay AID651965 (National Center for Advancing Translational Sciences (NCATS), 2013)
Further: the source files actives as falling curves though it sought activators and does not explain the sign; nearly all actives have a fitted effect of over 65% in size.
Potency means the concentration at half of the fitted maximal effect.
